Laboratory results taken from the supplement of paper PMC9694430.

System: LOC_OS02G45750-cb003
Experiment: thermal shift delta Tm vs DMSO control; higher = stronger stabilization (binding)
Details: 12.5 µM; protein concentration 2 µM
Summary of the method: (§1)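 Purified, E. coli-expressed rice kinase domain constructs were tested by differential scanning fluorimetry in 96-well plates: 19.5 μl of 2 μM kinase in 100 mM potassium phosphate pH 7.5, 150 mM NaCl, 10% glycerol, 5 × SYPRO Orange, plus compound in DMSO. Fluorescence was read from 25°C to 95°C at 0.05°C/s. Melting temperatures came from Boltzmann fits, and the shift is the triplicate mean relative to protein with DMSO alone.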

Row | SMILES | thermal shift delta Tm
1 | O=c1cc(N2CCOCC2)oc2c(-c3ccc4c(c3)OCCO4)csc12 | 0.67 °C
2 | C=CC(=O)Nc1cc(Nc2nccc(-c3c[nH]c4ccccc34)n2)c(OC)cc1N(C)CCN(C)C | 1.45 °C
3 | Nc1nccc(Oc2ccc3c(C(=O)Nc4cccc(C(F)(F)F)c4)cccc3c2)n1 | -1.33 °C
4 | CC(C)(C)c1nc(-c2ccc(NC(=O)Nc3cccc(C(F)(F)F)c3)c3ccccc23)c2c(N)nccn12 [kira6] | 2.31 °C
5 | COc1ccc(-c2cc3c(C)nc(N)nc3n([C@H]3CC[C@H](OCCO)CC3)c2=O)cn1 | 0.52 °C
6 | O=C(O)c1cc(O)c2c(c1)[C@@H]([C@H]1c3cc(C(=O)O)cc(O)c3C(=O)c3c(O[C@@H]4O[C@H](CO)[C@@H](O)[C@H](O)[C@H]4O)cccc31)c1cccc(O[C@@H]3O[C@H](CO)[C@@H](O)[C@H](O)[C@H]3O)c1C2=O [Sennoside B] | 0.1 °C
7 | NC(=O)c1cnc2[nH]ccc2c1N[C@@H]1[C@@H]2CC3C[C@H]1C[C@@](O)(C3)C2 | 8.38 °C
8 | C=CC(=O)Nc1cccc(Nc2nc(Nc3ccc(OCCOC)cc3)ncc2F)c1 | 0 °C
9 | CCS(=O)(=O)Nc1ccc2c(c1)/C(=C(/Nc1ccc(CN3CCCCC3)cc1)c1ccccc1)C(=O)N2 [Hesperadin] | 14.4 °C
10 | COc1cc2c(cc1OC)[C@@H]1C(=O)c3ccc4c(c3O[C@@H]1CO2)C=CC(C)(C)O4 [Deguelin] | 0.46 °C
11 | Cc1cc(Nc2cc(N3CCN(C)CC3)nc(/C=C/c3ccccc3)n2)n[nH]1 [ENMD-2076 L-(+)-Tartaric acid] | 4.88 °C
12 | Cc1ccc(NC(=O)c2ccc(CN3CCN(C)CC3)cc2)cc1Nc1nc(-c2cccnc2)cs1 [Masitinib (AB1010)] | 0.39 °C
13 | C=CC(=O)N1CC[C@@H](Oc2nc(Nc3ccc(N4CCC(N5CCN(C)CC5)CC4)cc3)c(C(N)=O)nc2CC)C1 [Naquotinib(ASP8273)] | 0 °C
14 | N#CC(=C(/N)Sc1ccccc1N)/C(C#N)=C(\N)Sc1ccccc1N | 0.68 °C
15 | COc1cc2/c(=N/c3ccc(Br)cc3F)nc[nH]c2cc1OCC1CCN(C)CC1 [Vandetanib (ZD6474)] | 3.64 °C
16 | O=C(Nc1cccc(C(F)(F)F)c1)c1cccc2cc(Oc3cc(CO)ncn3)ccc12 | 0.82 °C
17 | CS(=O)(=O)CCNCc1ccc(-c2ccc3ncnc(Nc4ccc(OCc5cccc(F)c5)c(Cl)c4)c3c2)o1 [Lapatinib] | 0.06 °C
18 | c1cn2cc(-c3ccc4cn[nH]c4c3)nc(Nc3ccc(N4CCOCC4)cc3)c2n1 [Entospletinib (GS-9973)] | 0.66 °C
19 | CS(=O)(=O)c1cccc(CNc2nc(Nc3ccc4c(c3)CCC(=O)N4)ncc2C(F)(F)F)c1 | 10.4 °C
20 | CN1CCN(Cc2ccc(NC(=O)Nc3ccc(Oc4ccnc(N)n4)cc3)cc2C(F)(F)F)CC1 | 5.22 °C
21 | OCCn1cc(-c2cnc3nnn(Cc4ccc5ncccc5c4)c3n2)cn1 | 0.63 °C
22 | O=C1NC(=O)C(c2cnc3ccccn23)=C1c1cn2c3c(cc(F)cc13)CN(C(=O)N1CCCCC1)CC2 | 0.77 °C
23 | C=CC(=O)N1CCC[C@@H](n2nc(-c3ccc(Oc4ccccc4)cc3)c3c(N)ncnc32)C1 | 1.46 °C
24 | CC(C)(O)CNc1ncc(-c2ccnc(Nc3ccnc(Cl)c3)n2)c(CC2CC2)n1 | 2.85 °C
25 | COc1ccc(S(=O)(=O)N(C(C)=O)c2ccccc2/C=C/c2cc[n+]([O-])cc2)cc1 | -0.35 °C

System: LOC_OS02G54510-cb004
Experiment: as above
Details: 12.5 µM; protein concentration 2 µM
Summary of the method: as §1

Row | SMILES | thermal shift delta Tm
26 | COc1cc(OC)cc(-c2cc3cnc(N)nc3nc2NC(=O)NC(C)(C)C)c1 | 0.19 °C
27 | COc1cc2nccc(Oc3ccc(NC(=O)C4(C(=O)Nc5ccc(F)cc5)CC4)cc3)c2cc1OC [Cabozantinib malate (XL184)] | 0.27 °C
28 | COc1ncc(-c2ccc3nccc(-c4ccnnc4)c3c2)cc1NS(=O)(=O)c1ccc(F)cc1F | 0.45 °C
29 | Cc1cc(C(C)Nc2ccccc2)c2nc(N3CCOCC3)cc(=O)n2c1 (stereo not drawn) | 0.09 °C
30 | FC(F)(F)c1ccc(CNc2ccc(Cc3c[nH]c4ncc(Cl)cc34)cn2)cn1 [Pexidartinib (PLX3397)] | 0.69 °C
31 | NC(=O)c1ccc(N(C(N)=O)c2c(F)cccc2F)nc1-c1ccc(F)cc1F | -0.06 °C
32 | NCC(=O)Nc1ccc(-n2nc(C(F)(F)F)cc2-c2ccc3c(ccc4ccccc43)c2)cc1 | -0.91 °C
33 | CCn1c(-c2nonc2N)nc2c(C#CC(C)(C)O)ncc(OC[C@H]3CCCNC3)c21 | -0.17 °C
34 | Nc1cccc(S(=O)(=O)N2CCCN(S(=O)(=O)c3ccc4c(c3)OCCO4)CC2)c1 | 0.12 °C
35 | C[C@@H]1COC(Nc2ccc3ncnc(Nc4ccc(OCc5nccs5)c(Cl)c4)c3c2)=N1 [Varlitinib] | 0.27 °C
36 | Cc1cc2c(F)c(Oc3ncnn4cc(OC[C@@H](C)OC(=O)[C@H](C)N)c(C)c34)ccc2[nH]1 | -0.11 °C
37 | CNC(=O)c1ccc(-c2cnc3ncc(Cc4ccc5ncccc5c4)n3n2)cc1F | 0.23 °C
38 | CN(C)C/C=C/C(=O)Nc1cc2c(Nc3ccc(F)c(Cl)c3)ncnc2cc1O[C@H]1CCOC1 [Afatinib (BIBW2992)] | -0.42 °C
39 | O=c1cc(N2CCOCC2)oc2c(-c3ccc4c(c3)OCCO4)csc12 | -0.08 °C
40 | C=CC(=O)Nc1cc(Nc2nccc(-c3c[nH]c4ccccc34)n2)c(OC)cc1N(C)CCN(C)C | 0.35 °C
41 | Nc1nccc(Oc2ccc3c(C(=O)Nc4cccc(C(F)(F)F)c4)cccc3c2)n1 | 0.78 °C
42 | CC(C)(C)c1nc(-c2ccc(NC(=O)Nc3cccc(C(F)(F)F)c3)c3ccccc23)c2c(N)nccn12 [kira6] | 9.87 °C
43 | COc1ccc(-c2cc3c(C)nc(N)nc3n([C@H]3CC[C@H](OCCO)CC3)c2=O)cn1 | 0.05 °C
44 | O=C(O)c1cc(O)c2c(c1)[C@@H]([C@H]1c3cc(C(=O)O)cc(O)c3C(=O)c3c(O[C@@H]4O[C@H](CO)[C@@H](O)[C@H](O)[C@H]4O)cccc31)c1cccc(O[C@@H]3O[C@H](CO)[C@@H](O)[C@H](O)[C@H]3O)c1C2=O [Sennoside B] | -0.47 °C

Row | SMILES | thermal shift delta Tm
45 | NC(=O)c1cnc2[nH]ccc2c1N[C@@H]1[C@@H]2CC3C[C@H]1C[C@@](O)(C3)C2 | 2.49 °C
46 | C=CC(=O)Nc1cccc(Nc2nc(Nc3ccc(OCCOC)cc3)ncc2F)c1 | 1.8 °C
47 | CCS(=O)(=O)Nc1ccc2c(c1)/C(=C(/Nc1ccc(CN3CCCCC3)cc1)c1ccccc1)C(=O)N2 [Hesperadin] | 0.53 °C
48 | COc1cc2c(cc1OC)[C@@H]1C(=O)c3ccc4c(c3O[C@@H]1CO2)C=CC(C)(C)O4 [Deguelin] | -0.02 °C
49 | Cc1cc(Nc2cc(N3CCN(C)CC3)nc(/C=C/c3ccccc3)n2)n[nH]1 [ENMD-2076 L-(+)-Tartaric acid] | 2.59 °C
50 | Cc1ccc(NC(=O)c2ccc(CN3CCN(C)CC3)cc2)cc1Nc1nc(-c2cccnc2)cs1 [Masitinib (AB1010)] | 0.33 °C
51 | C=CC(=O)N1CC[C@@H](Oc2nc(Nc3ccc(N4CCC(N5CCN(C)CC5)CC4)cc3)c(C(N)=O)nc2CC)C1 [Naquotinib(ASP8273)] | 3.07 °C
52 | N#CC(=C(/N)Sc1ccccc1N)/C(C#N)=C(\N)Sc1ccccc1N | -0.59 °C
53 | COc1cc2/c(=N/c3ccc(Br)cc3F)nc[nH]c2cc1OCC1CCN(C)CC1 [Vandetanib (ZD6474)] | 0.98 °C
54 | O=C(Nc1cccc(C(F)(F)F)c1)c1cccc2cc(Oc3cc(CO)ncn3)ccc12 | 0.52 °C
55 | CS(=O)(=O)CCNCc1ccc(-c2ccc3ncnc(Nc4ccc(OCc5cccc(F)c5)c(Cl)c4)c3c2)o1 [Lapatinib] | -0.31 °C
56 | c1cn2cc(-c3ccc4cn[nH]c4c3)nc(Nc3ccc(N4CCOCC4)cc3)c2n1 [Entospletinib (GS-9973)] | 1.02 °C
57 | CS(=O)(=O)c1cccc(CNc2nc(Nc3ccc4c(c3)CCC(=O)N4)ncc2C(F)(F)F)c1 | 1.28 °C
58 | CN1CCN(Cc2ccc(NC(=O)Nc3ccc(Oc4ccnc(N)n4)cc3)cc2C(F)(F)F)CC1 | 7.6 °C
59 | OCCn1cc(-c2cnc3nnn(Cc4ccc5ncccc5c4)c3n2)cn1 | 0.54 °C
60 | O=C1NC(=O)C(c2cnc3ccccn23)=C1c1cn2c3c(cc(F)cc13)CN(C(=O)N1CCCCC1)CC2 | 0 °C
61 | C=CC(=O)N1CCC[C@@H](n2nc(-c3ccc(Oc4ccccc4)cc3)c3c(N)ncnc32)C1 | 1.25 °C
62 | CC(C)(O)CNc1ncc(-c2ccnc(Nc3ccnc(Cl)c3)n2)c(CC2CC2)n1 | 0.6 °C
63 | COc1ccc(S(=O)(=O)N(C(C)=O)c2ccccc2/C=C/c2cc[n+]([O-])cc2)cc1 | -0.24 °C
